Sampled rows, rich in hits. Any-hit rate of the full collection: about 12%.
Sfp inh: qHTS Assay for Inhibitors of Bacillus subtilis Sfp phosphopantetheinyl transferase (PPTase). Potency, µM, for inactives: largest response in the series, negative = inhibition, usual class: inhibitors. 4'-phosphopantetheinyl transferase ffp (Bacillus subtilis), Q9F4F7. 310,000 tested, 3.5% active. Biochemical Sfp PPTase activity, qHTS;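 further: the enzyme is Sfp with the accession as filed and its product quenches rhodamine fluorescence; 0% = enzyme reaction without inhibitor and -100% = no enzyme wells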
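Buffer: 50 mM Hepes-Na pH 7.6, 10 mM MgCl2, 0.01% Nonidet P-40, 0.01% BSA. Enzyme 15 nM, pre-exposed to compound 15 min; substrates then added and fluorescence change tracked over 30 min.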
JMJD2A Tudor inh: qHTS Assay for Inhibitors of JMJD2A-Tudor Domain; Lysine-specific demethylase 4A (Homo sapiens), O75164; AlphaScreen JMJD2A-Tudor / H3K4me3 peptide binding; Potency, µM (highest dose often 114 µM), inactives show at the top dose activity change, negative = inhibition, hits mostly inhibitors; 390,000 tested, 4.4% active; AID 504339, 2011; further: on the % scale 0 is the no-effect control and ±100 the full control effect; nearly all actives have a fitted effect of over 50% in size
L3MBTL1 inh: qHTS Assay for the Inhibitors of L3MBTL1. AlphaScreen L3MBTL1–H3K9me1 peptide binding. Potency, µM (titrated, usually from 57.1 µM), without a hit: top-dose activity, negative = inhibition, hits mostly inhibitors. 230,000 tested, 0.66% active. Lethal(3)malignant brain tumor-like protein 1 (Homo sapiens), Q9Y468; further: on the % scale 0 is the no-effect control and ±100 the full control effect; nearly all actives have a fitted effect of over 60% in size
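AlphaScreen assay: L3MBTL1 (50 nM final) was preincubated 30 min at room temperature with biotinylated H3(1-15)K9me1 peptide (75 nM final), then 30 min with library compounds; streptavidin donor and nickel chelate acceptor beads (10 ug/mL final) added, 30 min dark.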
HP1b binding inh: HTS for Inhibitors of HP1-beta Chromodomain Interactions with Methylated Histone Tails. AlphaScreen HP1-beta / biotin-H3K9me3 peptide binding. Potency, µM (highest dose often 114 µM), for the others: at the highest dose activity change, negative = inhibition, usual class: inhibitors. 390,000 tested, 0.56% active; further: nearly all actives have a fitted effect of over 70% in size
Target sequence (P83916 whole entry, looked up): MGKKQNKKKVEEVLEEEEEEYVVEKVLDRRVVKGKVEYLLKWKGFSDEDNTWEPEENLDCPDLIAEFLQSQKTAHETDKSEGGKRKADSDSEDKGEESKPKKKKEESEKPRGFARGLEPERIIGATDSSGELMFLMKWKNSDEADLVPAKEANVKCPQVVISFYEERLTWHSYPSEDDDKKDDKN
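Compound inhibition of the preformed complex between 50 nM HP1-beta and 50 nM biotinylated H3K9me3 peptide was read by AlphaScreen. Buffer was PBS pH 7.4 with 0.01% Tween-20. Incubations ran 30 min at room temperature, with 10 ug/mL donor/acceptor beads.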
G9a block: qHTS Assay for Inhibitors of Histone Lysine Methyltransferase G9a. G9a H3K9 monomethylation, AlphaScreen, 2 h. Potency, µM (titrated, usually from 102 µM), for the others: at the highest dose activity, negative = inhibition, usual class: inhibitors. 350,000 tested, 8.8% active. AID 504332, 2011; further: on the % scale 0 is the no-effect control and ±100 the full control effect; nearly all actives have a fitted effect of over 75% in size
Target sequence (Q96KQ7 913-1193 limits assumed): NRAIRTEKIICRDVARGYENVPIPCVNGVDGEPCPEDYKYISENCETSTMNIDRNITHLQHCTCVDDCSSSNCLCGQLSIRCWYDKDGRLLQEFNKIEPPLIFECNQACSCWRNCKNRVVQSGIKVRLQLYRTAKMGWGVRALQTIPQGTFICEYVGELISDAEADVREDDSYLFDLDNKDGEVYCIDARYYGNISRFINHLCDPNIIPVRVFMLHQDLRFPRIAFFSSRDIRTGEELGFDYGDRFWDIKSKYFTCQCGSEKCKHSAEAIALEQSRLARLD
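Enzyme 20 nM + cpd, 15 min RT; add b-H3K9 pep 500 nM / SAM 20 uM; 2 h RT; anti-H3K9me1 Ab 0.5 ug/mL + SA donor / anti-rabbit acceptor beads 20 ug/mL each, 10 min; AlphaScreen read.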
BAZ2B block: qHTS Assay for Inhibitors of BAZ2B; Bromodomain adjacent to zinc finger domain protein 2B (Homo sapiens), Q9UIF8; Potency, µM (doses to about 114 µM), without a hit: at the highest dose activity change, negative = inhibition, usual class: inhibitors; AlphaScreen BAZ2B-H3K14Ac peptide displacement; 360,000 tested, 4.4% active; further: on the % scale 0 is the no-effect control and ±100 the full control effect; nearly all actives have a fitted effect of over 60% in size
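BAZ2B (50 nM) with biotin-H3(5-23)K14Ac peptide (50 nM) in PBS pH 7.4, 0.01% Tween-20, preformed 30 min, then compound 30 min at room temperature; top concentration 110uM. AlphaScreen streptavidin donor/nickel chelate acceptor beads (10 ug/mL final), 20 min dark, signal read.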
* marks the source's active call; other numbers are inactive results; u = inconclusive; x = no result given; ! = a repeat was not active; [ ] = another dose, or the depositor's remark. The call rests on the fitted dose curve; in most records, active means well fitted curve in the direction sought with a large enough effect; inconclusive means small, poorly fitted or top-dose-only effect, or another doubt; inactive means no such curve, though single readings can be large; an effect the other way counts as inactive or inconclusive. Potency means the concentration at half of the fitted maximal effect.

SMILES | Sfp inh | JMJD2A Tudor inh | L3MBTL1 inh | HP1b binding inh | G9a block | BAZ2B block
COc1ccc(N(C(=O)c2snc(C(N)=O)c2N)C(C(=O)NCc2ccccc2)c2ccc(O)cc2)cc1 (centres undefined) | 1% | -24% | x | 5% | -1% | -6%
COc1cc(C2C(C(C)=O)=C(O)C(=O)N2CCN(C)C)ccc1O (centres undefined) | 3% | -3% | 4% | 23% | 16%[59 µM] | 1%
CS(=O)(=O)c1ccccc1-c1nc(-c2cc(C(F)(F)F)cc(C(F)(F)F)c2)no1 | 45µM* | -3% | 2% | 25% | 27% | -4%[57.1 µM]
C#Cc1cccc(Nc2ncnc3cc(OC)c(OC)cc23)c1 | 19% | x | x | x | 8%[59 µM] | x
CCOC(=O)c1cc(-c2ccc(OC)cc2)n[nH]1 | 5% | -7% | 52% | 36% | x | 1%
COc1ccc(-c2csc(NC(=S)NC(=O)c3cccs3)n2)cc1OC | 32µM* | -34% | -13% | -5% | 32µM* | u
COc1ccc(C(=O)c2cn(CC(=O)Nc3ccc4c(c3)OCO4)c3ccc(OC)cc3c2=O)cc1 | x | -29% | x | 7% | u | -24%
O=C(c1cc(COc2ccc3ncccc3c2)on1)N1CCCC1 | 9% | -9% | x | 14% | 10% | 0%
CCOc1cc(C(=S)N2CCOCC2)ccc1OC(=O)c1ccc(C)cc1 | -9% | u | -15% | -21% | 45µM* | -32%
COC(=O)c1[nH]c2cc(C)ccc2c1NC(=O)CN1CCN(C(=O)c2ccco2)CC1 | 50µM* | -11% | -5% | 17% | u | u
CN[C@H](CC(=O)O)C(=O)O | 100µM* | 22µM* | x | -20% | 22µM*! | x
CN1CCN(C(=O)CCCN2C(=O)/C(=C/c3cccc(Br)c3)SC2=S)CC1 | -20% | 35µM* | x | 40µM* | 40µM* | 45µM*
Cc1cc(Cl)c(OCCN2C(=O)NC(C)(C)C2=O)c(Br)c1 | 23% | 9% | x | 30% | -1% | 1%
Cc1ccc(Cl)cc1N1CCN(CCCNC(=O)c2nnc(Cc3cccc(Cl)c3)o2)CC1 | x | -24% | x | 8% | -49%[59 µM] | u
Cc1cc(C(=O)CSc2nncs2)c(C)n1-c1ccc2c(c1)OCO2 | -9% | u | -17% | u | u | 45µM*
O=c1cc(CO)oc(CN2CCCC2)c1O | -12% | 89µM* | -15% | 3% | 45µM* | u
CCN(CC)c1ccc(S(=O)(=O)N2CCOCC2)cc1NC(=O)COC(=O)/C=C/c1ccc(C)o1 | x | -24% | -6% | 6% | 45µM* | -29%
CCOc1ccc(-n2c(SCC(=O)N3CCc4ccccc43)nc3c([nH]c4ccccc43)c2=O)cc1 | x | -14% | x | 14%[57 µM] | 6%[59 µM] | 3%
Cc1ccccc1OC(C)C(=O)Nc1ccc2c(c1)OCO2 (centres undefined) | 6% | -3% | x | 17% | 16% | -20%
CC(C)C12CN3CC(C(C)C)(CN(C1)C3c1ccc(Cl)cc1)C2=O (centres undefined) | x | 22% | x | 49% | -4%[59 µM] | 4%
CCCN(CCC)C(=O)Cc1coc2ccc3ccccc3c12 | 18% | 7% | x | 34% | 50µM* | -4%
CCc1ccc(S(=O)(=O)/N=C2/C=C(Sc3ncn[nH]3)C(=O)c3ccccc32)cc1 | 3.5µM* | 4µM* | u | u | 1.4µM* | 45µM*
O=C1C(=O)N(CCCN2CCOCC2)C(c2ccc(F)cc2)/C1=C(\O)c1ccc2c(c1)OCCO2 (centres undefined) | 8% | -8% | x | 49% | 45µM* | -19%
COc1ccc(N=C2C(=S)N(c3ccc(OC)cc3)C(=NS(=O)(=O)c3ccccc3)N2c2ccccc2)cc1 | x | u | x | 10µM* | x | x
O=C1CCC/C(=N\NC(=O)c2ccc(NS(=O)(=O)c3ccc(Br)cc3)cc2)C1 | u | -3% | -2% | 37% | 79µM* | -6%
SMILES | Sfp inh | JMJD2A Tudor inh | L3MBTL1 inh | HP1b binding inh | G9a block | BAZ2B block
Cc1ccccc1NC(=O)C1CCN(C(=O)c2ccc(F)cc2)CC1 | x | -6% | x | 12% | 3%[59 µM] | 5%
Cc1ccc(C2(O)CN(c3ccccc3C)C3=[N+]2CCS3)cc1 (centres undefined) | -18% | -20% | 10% | 33% | 32µM* | -9%
CCCCCCCCCCCCCCCCn1cc[n+](Cc2ccccc2)c1C | 13µM* | x | x | x | x | x
CCc1ccc(C2CC(=O)Nc3c2c(=O)n(C)c2ncnn32)cc1 (centres undefined) | x | 2% | x | 8% | -22%[59 µM] | -16%
CCCN1C(=O)/C(=C/c2ccc(N3CCCC3)c(C)c2)NC1=S | 1% | 35µM* | u | u | -48%[0.0925 µM] | 35µM*
CCOC(=O)CNC(=O)CSc1nc(-c2ccc(C)cc2)ns1 | 10% | 6% | 3% | 53% | 50µM* | -3%
CCS(=O)(=O)N1CC(=O)N(c2cccc(Cl)c2)C(C)(C(=O)NC2CCCCCC2)C1 (centres undefined) | x | -4% | x | 61% | -19%[59 µM] | 5%
CCOC(=O)N1CCN(S(=O)(=O)c2ccc(C(=O)Nc3nc4ccccc4s3)cc2)CC1 | -3% | -14% | 6% | 22% | 50µM* | 5%
COCCn1c(C)cc(/C=C2\NC(=S)N(C)C2=O)c1C | -9% | -51% | -11% | u | 10µM* | 50µM*
COc1ccc(C(=O)NC(=S)NC2CCSC2=O)cc1 (centres undefined) | 5% | -12% | -2% | 32% | 10µM* | -5%
COc1ccc(C(=O)c2c(C(F)(F)F)oc3c2C(=O)c2ccccc2C3=O)cc1OC | -6% | u | x | u | 14µM* | u
CCN(CC)CCNC(=O)c1cc2c(-c3cccc(OC)c3)nn(C)c2s1 | 0% | -5% | x | -4% | 79µM*! | -1%
Cc1ccc(NC(=O)N/C=C/c2ccc(Cl)cc2)cc1 | -3% | -22%[11.4 µM] | -12% | 7% | 10% | -36%[57.1 µM]
COc1ccc(C2C(C(=O)Nc3cccnc3)=C(C)Nc3nc(-c4ccc(OC)c(OC)c4)nn32)cc1 (centres undefined) | x | -23% | x | 41% | 6%[59 µM] | -5%
CC1=NN(C(=O)c2ccc(Cl)cc2)C(O)(c2ccccc2)C1 (centres undefined) | 13% | u | u | 27% | x | 50µM*
COC(=O)c1ccc(C(NC(=O)OCc2ccccc2)/C(I)=C/[C@@H](C)C(=O)NCc2ccc(C)o2)cc1 (some centres undefined) | 40µM* | x | x | x | x | x
O=C(O)c1ccc(/C=N/N2CCN(Cc3ccccc3)CC2)cc1 | 8% | -5% | 4% | 29% | u | 89µM*
C=CCC1(O)CC(c2ccco2)NC(c2ccco2)C1CCC (centres undefined) | -10% | 4.5µM* | x | u | 32µM* | 50µM*
Cc1ccc(NC(=O)C2CCN(c3nc4ccccc4[nH]3)CC2)c(C)c1 | x | -17% | x | 21%[57 µM] | 10%[59 µM] | -2%

Assay outcomes from PubChem BioAssay.
